12-LOX inh – blocks human arachidonate 12S-lipoxygenase; P18054; purified 12hLO, xylenol orange hydroperoxide absorbance; Potency, µM (doses to about 108 µM), usual class: inhibitors; actives 1.1% (n = 580,000)
Target sequence (P18054 whole entry, looked up): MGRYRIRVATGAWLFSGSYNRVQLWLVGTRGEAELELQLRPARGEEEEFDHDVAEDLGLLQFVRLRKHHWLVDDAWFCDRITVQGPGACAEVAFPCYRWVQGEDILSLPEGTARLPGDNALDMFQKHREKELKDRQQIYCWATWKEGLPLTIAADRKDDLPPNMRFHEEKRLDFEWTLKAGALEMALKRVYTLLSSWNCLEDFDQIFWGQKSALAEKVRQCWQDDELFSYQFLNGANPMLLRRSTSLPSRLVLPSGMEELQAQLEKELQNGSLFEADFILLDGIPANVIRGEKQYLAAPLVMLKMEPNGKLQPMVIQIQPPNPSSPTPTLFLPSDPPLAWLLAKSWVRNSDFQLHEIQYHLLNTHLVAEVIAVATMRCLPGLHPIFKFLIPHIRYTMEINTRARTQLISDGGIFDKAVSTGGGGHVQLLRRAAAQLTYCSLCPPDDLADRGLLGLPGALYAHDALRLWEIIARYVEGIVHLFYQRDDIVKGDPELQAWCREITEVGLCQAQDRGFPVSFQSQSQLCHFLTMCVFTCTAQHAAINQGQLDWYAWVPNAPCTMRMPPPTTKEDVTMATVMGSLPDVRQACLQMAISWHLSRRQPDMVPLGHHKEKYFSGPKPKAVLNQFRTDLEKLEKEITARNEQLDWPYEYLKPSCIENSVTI
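Purified human 12hLO (150 nM final) in 25 mM Hepes, 0.01% Triton X-100, pH 7.0 was preincubated 15 min at room temperature with compound. Then 40 uM arachidonic acid was added, 30 min. Hydroperoxide was read by Fe-XO absorbance ratio 573/405 nm.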
Gal4-VP16 FLuc – counter-screen for ROR gamma inhibitors: Gal4-VP16 reporter | Drosophila S2 Gal4-VP16 UAS-luciferase, luminescence, 20 h | Potency, µM (highest dose often 53.6 µM), actives largely listed as inhibitors | actives 3.5% (n = 310,000) | AID 2546;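 note: Gal4-VP16 expression switched on by copper sulfate through the metallothionein promoter; nearly all actives have a fitted effect of over 50% in size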
DT40 TDP1 CPT – DT40-hTDP1 cell growth loss with CPT; chicken DT40 Tdp1-/-;hTDP1 cells + 20 nM CPT, ATP luminescence, 48 h; Potency, µM (highest dose often 46.2 µM), hits mostly inhibitors; actives 12% (n = 420,000); AID 686979; note: nearly all actives have a fitted effect of over 55% in size
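Chicken DT40 Tdp1-/- cells complemented with human TDP1, 400 cells/well, exposed to compounds plus 20 nM camptothecin for at least 48 h at 37 C; viability read as ATP content by CellTiter-Glo luminescence.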
TDP1 cell noCPT – qHTS for Inhibitors of human tyrosyl-DNA phosphodiesterase 1 (TDP1): qHTS in cells in absence of CPT. AID 686978, 2013. DT40 Tdp1-/- hTDP1 cells, no CPT, ATP luminescence, 48 h. Potency, µM (doses to about 46.2 µM), actives largely listed as inhibitors. actives 15% (n = 420,000); note: nearly all actives have a fitted effect of over 55% in size
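Luminescent ATP content (CellTiter-Glo) served as the growth readout. Knockout chicken DT40 cells expressing human TDP1 were exposed to compounds without camptothecin for a minimum 48 hr at 37 °C.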
RORgamma inh – ROR gamma (mouse) transcription inhibition; P51450; Drosophila S2 Gal4-RORgamma UAS-luciferase reporter, 20 h; Potency, µM (series often up to 53.6 µM), usual class: inhibitors; actives 5.4% (n = 310,000); AID 2551; note: nearly all actives have a fitted effect of over 60% in size
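Using a luciferase readout, inhibitors were identified by reduced reporter activity in Drosophila cells coexpressing a copper-inducible Gal4–ROR gamma fusion and UAS-driven Photinus luciferase, incubated 20 hr after 700 uM copper sulfate.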
ELG1 repair inh – blocks ELG1-dependent DNA repair in HEK293T cells; Potency, µM (top dose mostly 46.1 µM), hits mostly inhibitors; actives 2.3% (n = 330,000); HEK293T ELG1-luciferase reporter, luminescence, 16 h; DNA damage induced by 5-fluorouridine; AID 504467; note: nearly all actives have a fitted effect of over 55% in size
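DMSO vehicle served as the neutral condition. Each well held 2,000 cells given 5-fluorouridine plus compound; after 16 hr at 37 °C/5% CO2, ONE-Glo was added and luciferase measured 30 min later.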
Hits are given with their value; [ ] = dose if it differs, or a comment. Rows were chosen to be rich in hits. Some 15% of all compounds tested hit in one or more screens of this group. Calls come from the whole dose curve; as a rule, active = well fitted curve in the direction sought with a large enough effect; inconclusive = small, poorly fitted or top-dose-only effect, or another doubt; inactive = no such curve, though single readings can be large; an effect the other way counts as inactive or inconclusive.

What do the screens show for `CCc1ccccc1NC(=O)N1CCN(c2nnc(C)c3c(C)n(-c4ccccc4)nc23)CC1`?
12-LOX inh: inactive; DT40 TDP1 CPT: inconclusive; TDP1 cell noCPT: 21µM

What do the screens show for `CCN1CCN(CCNC(=O)CS(=O)Cc2nc(-c3ccc(Cl)cc3)oc2C)CC1` (stereo not drawn)?
12-LOX inh: inactive

How did CC1(C(=O)NCCc2c[nH]c3ccccc23)CCN1Cc1ccccc1OC(F)F (stereo not drawn) do in these assays?
12-LOX inh: inactive; DT40 TDP1 CPT: 18µM; TDP1 cell noCPT: inconclusive

What do the screens show for `N#Cc1cccnc1NCCNc1cc(Cl)nc(N)n1`?
12-LOX inh: inactive

How did N#Cc1ccc(CN2CCN(C(=O)c3ccc(S(=O)(=O)NCc4ccco4)cc3)CC2)cc1 do in these assays?
12-LOX inh: inactive; DT40 TDP1 CPT: 10µM; TDP1 cell noCPT: 2.6µM; ELG1 repair inh: inconclusive

How did CCOc1cc(S(=O)(=O)N2CCN(CCO)CC2)ccc1Cl do in these assays?
12-LOX inh: inactive

Results for Cc1cccc2cc(CN(CCCO)C(=O)Nc3ccccc3Cl)c(=O)[nH]c12 ?
12-LOX inh: inactive; Gal4-VP16 FLuc: inactive; DT40 TDP1 CPT: inconclusive; TDP1 cell noCPT: inactive; RORgamma inh: inactive; ELG1 repair inh: inconclusive

What do the screens show for `O=C(Nc1cccc(Cl)c1Cl)c1cc(S(=O)(=O)NCCc2ccccc2)ccc1F`?
12-LOX inh: inactive; Gal4-VP16 FLuc: inactive; DT40 TDP1 CPT: inconclusive; TDP1 cell noCPT: inconclusive; RORgamma inh: 5µM; ELG1 repair inh: inactive

How did O=C(OCc1ccccc1)c1cc(S(=O)(=O)N2CCCCC2)ccc1N1CCOCC1 do in these assays?
12-LOX inh: inactive; DT40 TDP1 CPT: inconclusive; TDP1 cell noCPT: inconclusive; ELG1 repair inh: inconclusive

How did O=C(c1cnccn1)N(Cc1cccs1)C1CC1 do in these assays?
12-LOX inh: inactive

What do the screens show for `COc1ccc(S(=O)(=O)Cc2ccc(C(=O)NCc3ccc(C)cc3)o2)cc1`?
12-LOX inh: inactive; Gal4-VP16 FLuc: inactive; DT40 TDP1 CPT: inactive; TDP1 cell noCPT: 23µM; RORgamma inh: inactive; ELG1 repair inh: inconclusive

Results for CCOc1ccc(CNS(=O)(=O)c2ccc(-c3coc(C)n3)cc2)cc1OC ?
12-LOX inh: inactive; DT40 TDP1 CPT: 7.31µM; TDP1 cell noCPT: 14.6µM

What do the screens show for `COc1cc2c(C=O)c3c4c(cc(OC)c(OC)c4c2cc1OC)CCN3C`?
Gal4-VP16 FLuc: inactive; DT40 TDP1 CPT: 12µM; TDP1 cell noCPT: 12µM; RORgamma inh: inactive

Results for CCOc1ccc(NC(=O)c2ccc3c(=O)n4c(nc3c2)CCCCC4)cc1 ?
12-LOX inh: inactive; Gal4-VP16 FLuc: inactive; DT40 TDP1 CPT: inconclusive; TDP1 cell noCPT: inconclusive; RORgamma inh: inactive; ELG1 repair inh: inactive

Results for COc1ccc(S(=O)(=O)N2CCCCCC2)cc1C(=O)N1CCN(c2ccc(F)cc2)CC1 ?
12-LOX inh: inactive; DT40 TDP1 CPT: inconclusive; TDP1 cell noCPT: 21µM

What do the screens show for `Cc1cc2c(cc1C)N(C(=O)CSC1=NCCS1)C(C)(C)c1ssc(=S)c1-2`?
12-LOX inh: inconclusive; Gal4-VP16 FLuc: inactive[0.365 µM]; DT40 TDP1 CPT: inconclusive; TDP1 cell noCPT: inconclusive; RORgamma inh: 4µM; ELG1 repair inh: inactive

Results for C/C(CCc1oc2ccc(Br)cc2c1-c1ccc(C)o1)=N\O ?
12-LOX inh: 11µM

What do the screens show for `Cc1noc(C)c1C(=O)N1CCC2(CC1)CN(c1cccc(-c3ccccc3)c1)C2`?
12-LOX inh: inconclusive; Gal4-VP16 FLuc: inactive; DT40 TDP1 CPT: inconclusive; TDP1 cell noCPT: 21µM; RORgamma inh: inactive

How did O=C(CSc1ccccn1)c1ccc2c(c1)OCCO2 do in these assays?
12-LOX inh: inactive

What do the screens show for `CC(CCc1ccccc1)NC(=O)Cn1ccn2nc3c(c2c1=O)CCCC3` (stereo not drawn)?
12-LOX inh: inactive
